Screening results (PubChem BioAssay)
Hits are enriched below; roughly 3.4% of the tested compounds scored in any of these assays.
HGIII-sPLA2 inh = Blocks human group III sPLA2 activity; Q9NZ20; AID 743126; QFRET BODIPY PC-A2 liposome hydrolysis, fluorescence; 0.56% of 370,000 active; inhibition, % at 12.2 µM;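 active = inhibition above mean plus 3 SD of compounds lying within the high and low control bounds, cut at about 19% in these data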;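 note: 0% = median of test compound wells and 100% = no enzyme DMSO wells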
ADAM17 inh = inhibits human ADAM17. recombinant ADAM17, EDANS/DABCYL FRET peptide cleavage. P78536. AID 720648. inhibition, % at 6.95 µM. 0.83% of 370,000 active;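 active = inhibition above the mean of compounds lying between control limits plus 3 SD, set per campaign, cut at about 8.5% in these data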;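 note: 0% = DMSO-only wells as the low control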
PLC-beta3 inh = inhibitors of human phospholipase C beta3 | inhibition, % at 12.2 µM | Purified PLC-beta3, fluorogenic substrate, fluorescence | Q01970 | 0.18% of 370,000 active; in the data active = inhibition above about 11%;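 note: 0% = median of compound wells on plate and 100% = full blocker control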
Target sequence (Q01970 whole entry, looked up): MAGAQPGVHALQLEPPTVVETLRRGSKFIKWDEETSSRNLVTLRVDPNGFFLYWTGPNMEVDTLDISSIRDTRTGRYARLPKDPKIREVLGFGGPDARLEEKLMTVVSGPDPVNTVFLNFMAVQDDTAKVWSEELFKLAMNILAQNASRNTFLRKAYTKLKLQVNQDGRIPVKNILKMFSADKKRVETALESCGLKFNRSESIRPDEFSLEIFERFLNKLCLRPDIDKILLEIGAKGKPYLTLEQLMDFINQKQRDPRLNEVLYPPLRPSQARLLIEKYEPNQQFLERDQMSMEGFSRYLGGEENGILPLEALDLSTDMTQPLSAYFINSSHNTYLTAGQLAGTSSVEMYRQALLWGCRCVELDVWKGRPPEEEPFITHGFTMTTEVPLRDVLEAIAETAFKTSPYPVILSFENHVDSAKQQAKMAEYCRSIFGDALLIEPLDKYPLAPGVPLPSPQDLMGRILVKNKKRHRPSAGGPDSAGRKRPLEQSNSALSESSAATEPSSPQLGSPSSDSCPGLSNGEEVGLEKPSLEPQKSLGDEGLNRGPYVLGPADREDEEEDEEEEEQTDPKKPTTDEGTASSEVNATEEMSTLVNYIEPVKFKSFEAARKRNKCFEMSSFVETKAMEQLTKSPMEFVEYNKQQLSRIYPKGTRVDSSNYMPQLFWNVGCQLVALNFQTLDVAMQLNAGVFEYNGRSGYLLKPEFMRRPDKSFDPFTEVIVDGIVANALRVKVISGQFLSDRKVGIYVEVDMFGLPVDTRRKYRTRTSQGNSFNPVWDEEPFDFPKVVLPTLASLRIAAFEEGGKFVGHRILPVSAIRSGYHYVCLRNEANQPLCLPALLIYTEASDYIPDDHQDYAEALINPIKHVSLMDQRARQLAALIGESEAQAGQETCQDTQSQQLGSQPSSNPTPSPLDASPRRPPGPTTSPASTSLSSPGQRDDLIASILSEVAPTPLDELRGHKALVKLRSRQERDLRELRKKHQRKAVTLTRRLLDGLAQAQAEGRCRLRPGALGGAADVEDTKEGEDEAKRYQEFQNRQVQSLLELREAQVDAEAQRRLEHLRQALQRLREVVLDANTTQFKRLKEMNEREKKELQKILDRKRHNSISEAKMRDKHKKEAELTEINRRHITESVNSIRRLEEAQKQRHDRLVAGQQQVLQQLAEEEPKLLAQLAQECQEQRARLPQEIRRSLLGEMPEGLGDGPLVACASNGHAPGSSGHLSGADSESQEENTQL
ADAM10 inh = inhibitors of human ADAM10; inhibition, % at 7 µM; 0.62% of 370,000 active; O14672; AID 720582; recombinant ADAM10, EDANS/DABCYL FRET peptide cleavage, 3 h;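 active = inhibition above a per-campaign cutoff equal to the mean of compounds falling between control-based bounds plus 3 SD, cut at about 20% in these data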;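 note: 0% = DMSO wells while the 100% control is not disclosed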
PLCg1 inh = inhibitors of human phospholipase C gamma1; purified PLC-gamma1, fluorogenic substrate, fluorescence; inhibition, % at 12.2 µM; 0.84% of 370,000 active; in the data active = inhibition above about 9.5%
proKLK7 act = activators of human kallikrein-7 zymogen | purified proKLK7, EDANS-DABCYL substrate fluorescence; 100% is mature enzyme control, 0% vehicle | 0.9% of 370,000 active | activation, % at 7 µM | P49862 | AID 652039;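 active = activation above the mean of all tested compounds plus 3 SD, computed per campaign excluding outliers beyond control limits, cut at about 13% in these data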
KLK7 act conf = proKLK7 activation, confirmation; shares compounds with proKLK7 act; purified proKLK7, EDANS-DABCYL substrate fluorescence; scaled: vehicle 0, mature enzyme 100; activation, % at 7 µM; 68% of 3,200 active; AID 686949;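 active = activation, as change over the incubation, above the mean of all tested compounds plus 3 SD, cut at about 13% in these data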
EDANS interfere = fluorescence interference counter-screen for KLK7 activators. shares compounds with proKLK7 act. EDANS-DABCYL substrate fluorescence interference, no enzyme, 4 h; solvent 0%, active enzyme control 100%. activation, % at 7 µM. 80% of 3,200 active. AID 686952;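 active = activation above the all-compound mean plus 3 SD, ignoring values outside control-based bounds, cut at about 4.8% in these data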;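 note: value is the 4 h activation minus the activation read at time zero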
Active calls of the source: *.

Screening CCOC(=O)[C@]12CCCCC/C=C\1N(CCc1ccc(Cl)cc1)C(=O)[C@H]2CC(=O)N1CCCCC1 returned HGIII-sPLA2 inh 0, ADAM17 inh -1, PLC-beta3 inh -1, ADAM10 inh -1, PLCg1 inh -1 and proKLK7 act 0.
For CN1CCN(C(=O)c2cc3c(ccc4ccccc43)oc2=O)CC1 the results were HGIII-sPLA2 inh 3, ADAM17 inh -496, PLC-beta3 inh inactive, ADAM10 inh inactive, PLCg1 inh inactive, proKLK7 act 56*, KLK7 act conf 22* and EDANS interfere 21*.
For O=C(NCc1ccccc1)C1=C[C@@H](c2ccc(Br)cc2)C[C@@H](OCc2ccc(CO)cc2)O1 the results were HGIII-sPLA2 inh -17, ADAM17 inh 7, PLC-beta3 inh 1, ADAM10 inh 15, PLCg1 inh 1 and proKLK7 act 0.
For O=S1(=O)c2ccc(N3CCC[C@@H]3CO)cc2O[C@@H]2CCN1C2 the results were HGIII-sPLA2 inh 0, ADAM17 inh -10, PLC-beta3 inh -4, ADAM10 inh -5, PLCg1 inh -4 and proKLK7 act 0.
Screening Brc1ccc(-c2cn3cccnc3n2)cc1 returned HGIII-sPLA2 inh -1, ADAM17 inh -466, PLC-beta3 inh -461, ADAM10 inh inactive, PLCg1 inh -349, proKLK7 act 24*, KLK7 act conf 23* and EDANS interfere 27*.
`CCCC[C@H]1C2CC(OC(=O)Nc3ccc4c(c3)OCO4)C(C2)[C@H]2CCCCN21` (stereo not given in full) gave HGIII-sPLA2 inh 7, ADAM17 inh 0, PLC-beta3 inh 3, ADAM10 inh 2, PLCg1 inh 2 and proKLK7 act 0.
Screening CCCCCC(=O)NC1CCCCN(C)C1=O (stereo not given) returned HGIII-sPLA2 inh 2, ADAM17 inh 0, PLC-beta3 inh 2, ADAM10 inh 2, PLCg1 inh -1 and proKLK7 act -1.
`CCn1nc(C(=O)N[C@@H](CCSC)c2nc3ccccc3[nH]2)c2ccccc2c1=O` gave HGIII-sPLA2 inh -4, ADAM17 inh -1, PLC-beta3 inh -1, ADAM10 inh -4, PLCg1 inh 0 and proKLK7 act 0.
`Cc1cc(C)cc(C(=O)Nc2ccc(N3CCCC3)cc2)c1` gave HGIII-sPLA2 inh 16, ADAM17 inh -8, PLC-beta3 inh -10, ADAM10 inh -16, PLCg1 inh -11 and proKLK7 act -2.
Screening CC1COc2c(N3CCN(C)CC3)c(F)cc3c(=O)c(C(=O)O)cn1c23 (stereo not given) returned HGIII-sPLA2 inh 11, ADAM17 inh inactive, PLC-beta3 inh inactive, ADAM10 inh inactive, PLCg1 inh inactive, proKLK7 act 160*, KLK7 act conf 32* and EDANS interfere 34*.
Screening O=S1(=O)c2ccc(Br)cc2OC[C@@H](Cc2ccccc2)N1Cc1cn(Cc2ccccc2)nn1 returned HGIII-sPLA2 inh 10, ADAM17 inh -1, PLC-beta3 inh -1, ADAM10 inh 0, PLCg1 inh 3 and proKLK7 act 0.
COCCn1c(=S)[nH]c2ccc(N(C)C)cc2c1=O was read as HGIII-sPLA2 inh 7, ADAM17 inh -59, PLC-beta3 inh inactive, ADAM10 inh -182, PLCg1 inh inactive, proKLK7 act 48*, KLK7 act conf 76* and EDANS interfere 74*.
CN1CCN(c2ccccc2NC(=O)c2cc3c(s2)-c2ccccc2OC3)CC1 was read as HGIII-sPLA2 inh -9, ADAM17 inh -6, PLC-beta3 inh -16, ADAM10 inh -11, PLCg1 inh -7 and proKLK7 act 0.
Screening CC(C)(C)NC(=O)c1nc2nc(-c3ccccc3)cc(C(F)(F)F)n2n1 returned HGIII-sPLA2 inh 0, ADAM17 inh -39, PLC-beta3 inh -10, ADAM10 inh -173, PLCg1 inh -9 and proKLK7 act 1.
For COC(=O)C1=CN(CC2CCCO2)C=C(C(=O)OC)C1c1cc(OC)c(OC)c(OC)c1 (stereo not given) the results were HGIII-sPLA2 inh 4, ADAM17 inh -383, PLC-beta3 inh -473, ADAM10 inh inactive, PLCg1 inh -346, proKLK7 act 16*, KLK7 act conf 0 and EDANS interfere 0.
For COc1ccc(-c2cc3ccc(OCC(=O)NCC4CCC(C(=O)O)CC4)cc3oc2=O)cc1 (stereo not given) the results were HGIII-sPLA2 inh 5, ADAM17 inh inactive, PLC-beta3 inh inactive, ADAM10 inh inactive, PLCg1 inh inactive, proKLK7 act 64*, KLK7 act conf 54* and EDANS interfere 74*.
`CNC(=O)c1[nH]cnc1C(=O)NCC(=O)OC(C)(C)C` gave HGIII-sPLA2 inh 5, ADAM17 inh -6, PLC-beta3 inh 1, ADAM10 inh -3, PLCg1 inh -1 and proKLK7 act 1.
For CC(=O)N1CCC2(CC1)CC(=O)c1cc(OCC(=O)N3CCOCC3)ccc1O2 the results were HGIII-sPLA2 inh 4, ADAM17 inh -390, PLC-beta3 inh inactive, ADAM10 inh inactive, PLCg1 inh inactive, proKLK7 act 62*, KLK7 act conf 69* and EDANS interfere 65*.
Screening CC(=O)NN1C(=O)c2ccccc2NC1c1ccccc1F (stereo not given) returned HGIII-sPLA2 inh 7, ADAM17 inh -329, PLC-beta3 inh inactive, ADAM10 inh inactive, PLCg1 inh -374, proKLK7 act 29*, KLK7 act conf 19* and EDANS interfere 18*.
Screening COc1cc(NC(=O)[C@@H](Cc2ccccc2)NC(=O)[C@H]2O[C@@H](n3ccc(=O)[nH]c3=O)[C@H](O)[C@@H]2O)cc(OC)c1OC returned HGIII-sPLA2 inh 1, ADAM17 inh -4, PLC-beta3 inh 1, ADAM10 inh -9, PLCg1 inh -2 and proKLK7 act 0.
CCOc1ccc(NC(=O)Nc2cnccn2)cc1 was read as HGIII-sPLA2 inh 3, ADAM17 inh -4, PLC-beta3 inh -2, ADAM10 inh -5, PLCg1 inh 0 and proKLK7 act 1.
O=c1c2cc(N3CCOCC3)ccc2[nH]c(=S)n1Cc1ccccn1 was read as HGIII-sPLA2 inh 2, ADAM17 inh -57, PLC-beta3 inh inactive, ADAM10 inh -265, PLCg1 inh inactive, proKLK7 act 80*, KLK7 act conf 21* and EDANS interfere 20*.
For Cc1sc(-c2ccccn2)nc1OC(=O)c1ccc(F)cc1F the results were HGIII-sPLA2 inh -2, ADAM17 inh 0, PLC-beta3 inh -93, ADAM10 inh 3, PLCg1 inh -75, proKLK7 act 14*, KLK7 act conf 23* and EDANS interfere 23*.
